Assay results from PubChem BioAssay AID1159570 (Broad Institute, 2015).
Results with a measured potency or affinity are listed apart. The source made the active and inactive calls. No rule for the calls is given here.

Assay: growth inhibition of yeast DHODH-expressing 3D7 parasites – SYBR Green, dry powder samples, dose response (AID 1159570)
Details: P. falciparum 3D7-ScDHODH growth, SYBR Green fluorescence; series mostly up to 19.5 µM

outcome, inactive:
Cc1ccccc1-c1ccccc1[C@H]1[C@@H](C#N)N(C(=O)c2ccccc2)[C@@H]1CO
COc1ccc(S(=O)(=O)Nc2ccc3c(c2)CC(=O)N([C@@H](C)CO)C[C@H](C)[C@H](CN(C)S(=O)(=O)c2ccc(OC)cc2)O3)cc1
COc1cccc(C#Cc2ccc([C@H]3[C@@H](CO)N(C(=O)c4ccccn4)[C@H]3C#N)cc2)c1
C[C@@H]1CN([C@H](C)CO)C(=O)c2cccc(NC(=O)c3ccc(-c4nccs4)cc3)c2O[C@H]1CN(C)Cc1ccc(C(F)(F)F)cc1
O=C(NC[C@@H]1CC[C@H]2[C@H](CN2Cc2cc(-c3ccccc3)on2)O1)c1ccc2c(c1)OCO2
